Assay outcomes deposited in PubChem by The Scripps Research Institute Molecular Screening Center.
PAFAH2 inh – PAFAH2 enzyme inhibitors, primary screen, biochemical, fluorescence polarization, human; Platelet-activating factor acetylhydrolase 2, cytoplasmic (Homo sapiens), Q99487; recombinant PAFAH2, FP-rhodamine activity probe; inhibition, % at 3.39 µM; hit rate 0.99% among 340,000; AID 492956, 2010;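 active means inhibition above the mean over all tested compounds plus 3 SD, cut at about 30% in these data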;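 further: inhibitors block probe labeling of enzyme so polarization drops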
Fam108B inh – mouse Fam108B serine hydrolase inhibitors, primary screen, counter-screen for RBBP9 inhibitor project, biochemical, fluorescence polarization. recombinant Fam108B, FP-Rh probe fluorescence polarization. inhibition, % at 9.51 µM. hit rate 0.33% among 300,000. AID 1947, 2009;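 active means inhibition above the screen mean inhibition plus 3 SD, computed separately per campaign, cut at about 18% in these data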;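 further: inhibitors lower polarization as less probe binds the enzyme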
PAFAH1B3 inh – PAFAH1B3 enzyme inhibitors, primary screen, biochemical, fluorescence polarization, human; recombinant PAFAH1B3, FP-rhodamine probe; hit rate 0.28% among 340,000; inhibition, % at 3.39 µM; Platelet-activating factor acetylhydrolase IB subunit alpha1 (Homo sapiens), Q15102;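 active means inhibition above the screen-wide average of all tested compounds plus 3 SD, cut at about 25% in these data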
PAFAH1B2 FP inh – PAFAH1B2 enzyme inhibitors, primary screen, biochemical, fluorescence polarization, human; recombinant PAFAH1B2, FP-rhodamine activity probe; inhibition, % at 3.39 µM; hit rate 1.2% among 340,000;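 active means inhibition above the mean of all tested compounds plus 3 SD, cut at about 24% in these data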
Target sequence (P68402 whole entry, looked up): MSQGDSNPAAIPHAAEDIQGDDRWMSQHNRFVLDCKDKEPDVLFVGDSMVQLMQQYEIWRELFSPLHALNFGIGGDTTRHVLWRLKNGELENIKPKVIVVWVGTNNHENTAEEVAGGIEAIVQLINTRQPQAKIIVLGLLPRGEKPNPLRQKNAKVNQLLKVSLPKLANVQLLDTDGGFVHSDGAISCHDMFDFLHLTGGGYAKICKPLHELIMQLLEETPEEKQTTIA
pPAFAH FP inh – pPAFAH enzyme inhibitors, primary screen, biochemical, fluorescence polarization, human; Platelet-activating factor acetylhydrolase (Homo sapiens), Q13093; recombinant pPAFAH, FP-rhodamine probe fluorescence polarization; inhibition, % at 3.39 µM; hit rate 1.5% among 330,000;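 active means inhibition above the mean inhibition across the screen plus 3 SD, cut at about 25% in these data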;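 further: inhibitors block binding of the rhodamine activity-based probe so polarization drops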
PME-1 primary – PME-1 inhibitors via competitive probe labeling, primary screen, biochemical, fluorescence polarization, FP-Rh probe, HTS; Protein phosphatase methylesterase 1 (Homo sapiens), Q9Y570; inhibition, % at 5.9 µM; hit rate 0.53% among 320,000; recombinant PME-1; AID 2130, 2009;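 active means inhibition above the campaign mean of all compounds plus 3 SD, cut at about 26% in these data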;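 further: competitive labeling of PME-1 active site by serine hydrolase directed probe; inhibitors block probe labeling so polarization falls and inhibition rises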
Target sequence (Q9Y570 whole entry, looked up): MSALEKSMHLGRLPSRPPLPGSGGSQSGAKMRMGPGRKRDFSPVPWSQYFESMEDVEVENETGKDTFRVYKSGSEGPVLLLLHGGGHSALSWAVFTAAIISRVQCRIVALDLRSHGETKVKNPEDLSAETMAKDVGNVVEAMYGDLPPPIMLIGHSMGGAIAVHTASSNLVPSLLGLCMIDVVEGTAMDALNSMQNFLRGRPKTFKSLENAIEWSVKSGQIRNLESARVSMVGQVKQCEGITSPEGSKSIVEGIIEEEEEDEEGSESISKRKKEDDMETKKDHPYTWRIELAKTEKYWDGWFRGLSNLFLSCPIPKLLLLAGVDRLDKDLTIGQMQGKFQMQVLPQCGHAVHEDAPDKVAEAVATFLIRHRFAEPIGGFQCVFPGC
Fam108b inh conf – mouse Fam108b serine hydrolase inhibitors, confirmation, counter-screen for RBBP9 inhibitor project, biochemical, fluorescence polarization, triplicate. shares compounds with Fam108B inh. inhibition, % at 9.51 µM. hit rate 44% among 930. recombinant Fam108b, FP-Rh probe fluorescence polarization;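 active means inhibition above a limit from the primary screen, the mean over all compounds plus 3 SD, cut at about 19% in these data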;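 further: inhibitors free the probe so polarization falls as inhibition rises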
Fam108b ABPP HTS – inhibition of mouse Fam108b by HTS hits, late-stage follow-up, biochemical, gel-based ABPP, soluble recombinant form; fluorophosphonate probe; hit rate 44% among 260; AID 588649, 2011; shares compounds with Fam108B inh; inhibition, % at 20 µM; in the data active means inhibition above about 40%
Each line names hits and unclear results; the compound was inactive in the other large screens (follow-up assays come after a bar, where shown). Sampled rows, rich in hits. Any-hit rate of the full collection: about 2.8%.

CCCOc1cccc(C(=O)N/N=C/c2ccoc2)c1	none
O=C(Nc1ccc(F)cc1)Nc1ccc(N2CCCC2)c(S(=O)(=O)Nc2ccccc2Cl)c1	Fam108B inh 25.4, pPAFAH FP inh 24.7 | Fam108b inh conf 36.8 | Fam108b ABPP HTS 95.0
COc1ccc(C(=O)NCC(=O)OCC(=O)NC2CCCCCC2)cc1OC	none (no result: Fam108B inh, PME-1 primary)
O=C(CNC(=O)C12CC3CC(CC(C3)C1)C2)N1CCN(S(=O)(=O)c2cccs2)CC1	none
CCOc1ccc2nc(N3C(=O)/C(=C/c4ccccc4)NC3=S)sc2c1	Fam108B inh 19.8 | Fam108b inh conf inactive
Cc1ccc(NC(=O)NN2CCN(C)CC2)cc1C	none (no result: Fam108B inh, pPAFAH FP inh, PME-1 primary)
Cc1cc(NS(=O)(=O)c2ccc(NC(=O)c3ccc(Cl)cc3[N+](=O)[O-])cc2)no1	none
CCOC(=O)c1sc(=S)n(-c2ccc(OC)cc2)c1C	none (no result: PAFAH2 inh, PAFAH1B3 inh, PAFAH1B2 FP inh)
CN(C)c1ccc(/C=N/N2C(=S)SC(C)(C)C2N(O)C(=O)Nc2ccc([N+](=O)[O-])cc2)cc1 (centres undefined)	Fam108B inh 33.3 | Fam108b inh conf 99.5
CSc1ncccc1C(=O)OCC(=O)NC1CCS(=O)(=O)C1 (centres undefined)	none
Cc1c(Br)c(=O)oc2c(Br)c(O)ccc12	none
Cc1cc(Nc2ccccc2)nc(NCc2ccccc2)n1	none
CCOCCCN(C)C1CCN(C(=O)c2oc3ccccc3c2NC(=O)Cc2ccc(F)cc2)CC1	none
Cc1c(OCC(=O)N[C@@H](Cc2ccccc2)C(=O)O)ccc2c3c(c(=O)oc12)CCC3	none
COc1ccccc1CC(NC(C)=O)C(=O)NC1CCN(C(=O)c2ccc(C)cc2)CC1 (centres undefined)	none
COc1ccc(C)cc1NC(=O)c1ccccc1N(C)S(=O)(=O)c1ccccc1	none
Cc1ccc(-n2[nH]c(C)c(/C=N/Nc3ccc([N+](=O)[O-])cc3[N+](=O)[O-])c2=O)cc1C	Fam108B inh 25.2, PME-1 primary 29.8 | Fam108b inh conf inactive
COc1cc(NC(=S)N2CCN(C)CC2)cc(OC)c1	none
CCN(CC)S(=O)(=O)c1ccc2c(c1)nc(CCC(=O)O)n2C	none
O=C1CSC(c2cccc([N+](=O)[O-])c2)N1c1c(F)cccc1F (centres undefined)	none
O=[N+]([O-])c1ccc2nc(-c3ccc(Cl)cc3)[nH]c2c1	Fam108B inh 19.5 | Fam108b inh conf inactive
COc1ccccc1NC(=O)Nc1nc(CC(=O)Nc2ccc(F)c(F)c2)cs1	Fam108B inh 20.2 | Fam108b inh conf inactive
Nc1ccc(C#Cc2ccc3sc4ccccc4c(=O)c3c2)cc1	Fam108B inh 22.2 | Fam108b inh conf inactive
CCc1cc(C(Cc2ccc3ccccc3n2)=NO)c(O)cc1O	none (no result: PAFAH2 inh, Fam108B inh, PAFAH1B3 inh, PAFAH1B2 FP inh, pPAFAH FP inh, PME-1 primary) | Fam108b ABPP HTS 40.0
Oc1ccc(C=NNc2ccnc3cc(Cl)ccc23)cc1O	none (no result: PAFAH2 inh, Fam108B inh, PAFAH1B3 inh, PAFAH1B2 FP inh, pPAFAH FP inh, PME-1 primary) | Fam108b ABPP HTS 85.0
CCc1ccc(N2CSC3=C(C#N)C(c4cccs4)CC(=O)N3C2)cc1 (centres undefined)	none
COc1cc(OC)c2cc(C(=O)N/N=C/c3cccc(OC)c3O)[nH]c2c1	Fam108B inh 22.5, PME-1 primary 43.7 | Fam108b inh conf 22.2
CC1CN(CCCCOc2ccc(F)cc2)CC(C)O1 (centres undefined)	none
O=C(Nc1ccc(N2CCCCC2)c(Cl)c1)c1ccc(N2CCOCC2)c([N+](=O)[O-])c1	Fam108B inh 18.6 | Fam108b inh conf inactive
Nc1cc2nsnc2cc1Br	PAFAH2 inh 56.3, Fam108B inh 71.2, PAFAH1B3 inh 59.5, PAFAH1B2 FP inh 43.2, PME-1 primary 46.6 | Fam108b inh conf 62.3 | Fam108b ABPP HTS 50.0
Cc1cc(Nc2ccc(Cl)cc2)nc(NCc2ccccc2)n1	Fam108B inh 33.5 | Fam108b inh conf 32.1 | Fam108b ABPP HTS 45.0
COc1ccccc1-c1cc(C(=O)Nc2sc3c(c2C#N)CCC(C)C3)c2ccccc2n1 (centres undefined)	none
CN(C)c1nc(F)c(F)c(S(=O)(=O)c2ccccc2)c1F	none
CC(C)=CCC1=C(OCC(=O)O)C(=O)c2ccccc2C1=O	PAFAH2 inh 34.8, Fam108B inh 22.5, PAFAH1B3 inh 56.7 | Fam108b inh conf inactive
COc1cc(-c2nc(-c3ccc4c(c3)-c3ccccc3S4(=O)=O)c(-c3ccccc3)[nH]2)cc(OC)c1OC	Fam108B inh 29.0 | Fam108b inh conf inactive
CC(=O)c1ccc(NC(=S)NC(C)c2ccc(Cl)cc2Cl)cc1 (centres undefined)	none
O=C(CCn1cccn1)Nc1ccc2c(c1)OCO2	Fam108B inh 18.3 | Fam108b inh conf inactive
CC(C)Sc1ccccc1C(=O)Nc1ccc2c(c1)n(C)c(=O)n2C	none (no result: Fam108B inh, pPAFAH FP inh, PME-1 primary)
O=C(CSc1nnc(Cc2csc(Nc3cccc(Cl)c3)n2)o1)N1CCc2ccccc21	Fam108B inh 18.7 | Fam108b inh conf inactive
COC(=O)c1ccc(COc2ccc(/C=C(\C#N)c3nc4ccccc4[nH]3)cc2OC)o1	Fam108B inh 18.6 | Fam108b inh conf inactive
CCc1cc(/C(Cc2ccc3ccccc3n2)=N\O)c(O)cc1O	Fam108B inh 25.2, PAFAH1B3 inh 40.9, PME-1 primary 34.0 | Fam108b inh conf 30.1
O=C(N/N=C/c1ccc([N+](=O)[O-])cc1)c1ccc(COc2ccccc2-c2ccccc2)cc1	Fam108B inh 25.6 | Fam108b inh conf inactive
CC(=O)c1cccc(N(C(=O)CNC(=O)c2ccco2)C(C(=O)NC2CCCC2)c2ccco2)c1 (centres undefined)	none
NS(=O)(=O)c1cccc(NC(=O)CCC(=O)c2cccs2)c1	none
COc1cccc(/C=N/NC(=O)c2cc3c(OC)ccc(OC)c3[nH]2)c1O	Fam108B inh 27.4, PAFAH1B3 inh 39.5, PAFAH1B2 FP inh 28.8, PME-1 primary 42.2 | Fam108b inh conf inactive
CNc1c(NS(=O)(=O)c2cc(OC)ccc2OC)c(=O)oc2ccccc12	none
CN(C)c1ccc(C=NN2C(=S)SC(C)(C)C2N(O)C(=O)Nc2ccc([N+](=O)[O-])cc2)cc1 (centres undefined)	none (no result: PAFAH2 inh, Fam108B inh, PAFAH1B3 inh, PAFAH1B2 FP inh, pPAFAH FP inh, PME-1 primary) | Fam108b ABPP HTS 95.0
O=C(CSc1nnc(CNc2ccccc2)o1)N1CCc2ccccc21	none
COc1ccc2nc(N3C(=O)/C(=C/c4ccccc4)NC3=S)sc2c1	Fam108B inh 19.7, PME-1 primary 57.6 | Fam108b inh conf 22.4
COc1cc2cc(C(=O)N/N=C/c3ccccc3Cl)[nH]c2cc1OC	Fam108B inh 32.3 | Fam108b inh conf 29.9
